Experimental data from PubChem BioAssay (NCATS).
Values joined by “and” are separate entries in the source; they are usually repeats but may differ in a detail not shown here. Identical values can stand only once. Records with an inconclusive call do not appear. A number with no mark means an inactive call. Active and inactive are the calls of the source. Calls follow the shape of the dose curve; as a rule, active = well fitted curve in the direction sought with a large enough effect; inconclusive = small, poorly fitted or top-dose-only effect, or another doubt; inactive = no such curve, though single readings can be large or run the other way.
% is scaled to controls: 0 for no effect and ±100 for the full control effect; potency is read from the fitted curve at half-maximal effect.

Experiment: qHTS Assay for Identifying Gametocytocidal Compounds (AID 743244);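 as to max response: actives lower the fluorescent signal which means gametocytes are killed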
Conditions: P. falciparum 3D7 stage III-V gametocytes, alamarBlue, 72 h; max response: active compounds read low
How it was run: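 Fluorescence at Ex 525/Em 598 nm, recorded 24 h after alamarBlue addition, reports residual metabolic activity of 3D7 gametocytes (stages III–V) following 72 h compound exposure at 37 °C, 5% CO2.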
With `Nc1ccc(C(=O)O)c(O)c1` the max response was 1.29%. With `Cc1nc2ccccc2n1Cc1ccc(Cl)cc1` the max response was 3.69%. For `Cc1cc(O)c2ccccc2c1O`, the Potency was 15.8 µM (active). Compound `CCCCCCOc1ccccc1C(N)=O` has a max response of -0.639%. Work on `CC(=O)c1ccc(OCC(=O)N2CCCCC2)cc1` yielded a max response of 6.76%. `Cc1c(Nc2ncccc2C(=O)O)cccc1C(F)(F)F` showed a max response of 18.5%. Compound `O=C(Nc1ccc(C(=O)O)c(O)c1)c1ccccc1` has a max response of 3.53%. In the case of `CCOc1ccc2nc(S(N)(=O)=O)sc2c1`, the max response is reported as 10.4%. For `COc1ccc(-c2cc(=S)ss2)cc1`, the max response was 9.16%. With `C/C(=N\O)c1ccc(OCC(=O)N2CCCCC2)cc1` the max response was 0.0539%. `CO/N=C(\C(=O)N[C@@H]1C(=O)N2C(C(=O)O)=C(COC(C)=O)CS[C@H]12)c1csc(N)n1` (stereo in doubt) showed a max response of 12.7%. With `C=CCc1cccc(/C=N/NC(=O)CN2CCN(Cc3ccccc3)CC2)c1O` the Potency was 29.6 µM (active). With `CCOC(=O)c1ccccc1O` the max response was -3.35% and 9.79%. With `C=CCN1C(=O)C(CC(C)C)NC1=S` (centres undefined) the max response was 24.3% and -10.7%. For `Clc1ccccc1-c1nc(-c2ccncc2)no1`, the max response was 20.9%. Work on `COC(=O)C1=C(C)NC(C)=C(C(=O)OCC(C)C)C1c1ccccc1[N+](=O)[O-]` (centres undefined) yielded a max response of 0.875%. In the case of `C=C(Nc1ccc(OCC)cc1)Nc1ccc(OCC)cc1`, the max response is reported as 14.6% and 14.3%. For `CN(C)CCn1nnnc1SCC1=C(C(=O)O)N2C(=O)[C@@H](NC(=O)Cc3csc(N)n3)[C@H]2SC1`, the max response was 19.2%. Compound `C[C@H](O)[C@H](O)[C@H]1CNc2nc(N)[nH]c(=O)c2N1` has a max response of -5.73%. In the case of `O=C(O)Cc1ccc(-c2ccccc2)cc1`, the max response is reported as -0.327%. With `CCCCC[C@H](O)/C=C/[C@@H]1[C@@H](C/C=C\CCCC(=O)O)[C@@H](O)C[C@H]1O` the max response was -4.72% and 7.02%. For `O=C(O)COc1ccc(C(=O)c2cccs2)c(Cl)c1Cl`, the max response was -3.69% and 20.3%. With `CCCSc1ccc2nc(NC(=O)OC)[nH]c2c1` the max response was 0.499%. Compound `CC1(C)S[C@@H]2[C@H](NC(=O)[C@H](NC(=O)N3CCN(S(C)(=O)=O)C3=O)c3ccccc3)C(=O)N2[C@H]1C(=O)O` has a max response of 9.5%.
